Results taken from PubChem BioAssay.
Activity calls are given as the source filed them.

Legend:
[1] = A549 cell viability effects, profiling panel, calcein-AM fluorescence, 48 h, basal (AID 1162); conditions: higher = more signal
[2] = adipocyte viability effects, profiling panel, cell-based, 3T3-L1 adipocytes, calcein-AM fluorescence, 48 h, basal (AID 1163); conditions: 3T3-L1 adipocytes viability, higher = more signal
[3] = HepG2 cell viability effects, profiling panel, calcein-AM fluorescence, 48 h, basal (AID 1164); conditions: higher = more signal
[4] = MM1S cell viability effects, profiling panel, calcein-AM fluorescence, 48 h, basal (AID 1165); conditions: higher = more signal;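 further: viability of MM1S multiple myeloma cells under basal unstimulated conditions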
[5] = basal RPMI8226 viability, no added stimulus, profiling panel, cell-based, calcein-AM fluorescence, 48 h, PK04 Diversity Set (AID 1166); conditions: RPMI8226 myeloma viability, higher = more signal;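 further: cells grown under basal conditions without added stimulus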
[6] = basal HepG2 mitochondrial membrane potential changes, profiling panel, cell-based, JC-1 fluorescence, 24 h, 100 nL compound (AID 1167); conditions: higher = more signal
[7] = basal 3T3-L1 adipocyte mitochondrial potential changes, profiling panel, cell-based, JC-1 fluorescence, 3T3-L1 adipocytes, 24 h, 100 nL compound (AID 1168); conditions: JC-1 mitochondrial fluorescence, higher = more signal, called active from +8 up or from −8 down
[8] = basal RPMI8226 mitochondrial membrane potential changes, profiling panel, cell-based, JC-1 fluorescence, 24 h, 100 nL compound (AID 1169); conditions: RPMI8226 myeloma, JC-1 mitochondrial potential fluorescence, higher = more signal
[9] = basal MM1S mitochondrial membrane potential changes, profiling panel, cell-based, JC-1 fluorescence, 24 h, 100 nL compound (AID 1170); conditions: higher = more signal
[10] = A549 lung cancer cell viability effects, profiling panel, resazurin fluorescence, 24 h, PK04 Diversity Set (AID 1171); conditions: higher = more signal, called active from +8 up or from −8 down
Further: test concentration not given here.

Row | Structure (SMILES) | z-score [1] | z-score [2] | z-score [3] | z-score [4] | z-score [5] | z-score [6] | z-score [7] | z-score [8] | z-score [9] | z-score [10]
1 | COc1ccc([Si](C)(C)[C@@H]2[C@@H](CCO)O[C@]3(C(=O)N(Cc4ccc(N5C(=O)c6cccc7cccc5c67)cc4)c4ccccc43)[C@H]2C)cc1 | -0.35 | -0.903 | -3.63 | -1.6 | -4.12 | 0.00779 | 1.89 (inactive) | -1.11 | -1.15 | -1.43 (inactive)
2 | C=CCCN(CC#C[C@H]1Oc2ccccc2S(=O)(=O)N2CCC[C@@H]12)S(=O)(=O)c1ccc(C)cc1 | 0.436 | -0.257 | -0.383 | -3.21 | -1.77 | 0.825 | -0.184 (inactive) | -0.972 | -1.5 | 0.967 (inactive)
3 | C=CCOC(=O)[C@H]1[C@@H]2C(=O)O[C@@H](c3ccccc3)[C@@H](c3ccccc3)N2[C@@H](c2ccc(OCCOC(=O)[C@H]3C[C@H]4C(=O)N[C@@H](CCCC[N+](C)(C)C)C(=O)N4[C@H]3c3ccc(O)cc3)cc2)[C@]12C(=O)Nc1ccccc12 | 1.6 | 0.6 | 0.549 | 0.419 | 0.337 | -1.12 | 1.31 (inactive) | -0.456 | -0.0465 | 0.896 (inactive)
4 | O=C1OCC=C[C@H]2OC34C=CCN(c5ccc(Cl)cc5)C(=O)[C@H]3N(CCCO)C(=O)[C@@H]4[C@@H]12 (stereo not given in full) | -0.0108 | 1.46 | -0.722 | 0.237 | -0.802 | -0.545 | 0.978 (inactive) | -0.454 | 0.856 | -0.875 (inactive)
5 | C=C(C)[C@@H]1CC=C(C(O)C2C=CC3C(=O)N(Cc4ccccc4)C(=O)C3N2n2cnnc2)CC1 (stereo not given in full) | -0.675 | 0.233 | -1.05 | 0.364 | -0.176 | -0.458 | -0.403 (inactive) | 0.666 | -2.13 | 0.159 (inactive)
6 | O=C(NCc1ccccc1)[C@@H]1c2ccccc2C(=O)N(Cc2cc(F)cc(C(F)(F)F)c2)[C@H]1c1ccc(CO)cc1 | 1.5 | -0.115 | 1.37 | 0.105 | -0.161 | 1.88 | 0.079 (inactive) | 0.79 | -0.511 | -0.811 (inactive)
7 | Cc1ccc(S[C@]2(C(=O)NCCCN(C)C)CC(=O)N(C(C)C)[C@@H]2c2ccc(CO)cc2I)cc1 | 2.16 | -0.054 | 0.498 | -3.07 | -1.37 | 2.47 | 1.06 (inactive) | -0.423 | -2.32 | 0.505 (inactive)
8 | CN(C)CCCC[C@@H]1NC(=O)[C@@H]2C[C@H](C(=O)NCCCCCCN)[C@H](c3ccc(O)cc3)N2C1=O | -0.215 | 0.958 | -0.544 | 0.405 | 0.483 | -1.36 | -0.0708 (inactive) | 0.576 | 0.213 | 0.291 (inactive)
9 | C=C(COC)C(=O)CC[C@@H](OC(=O)c1ccccc1-c1ccccc1C(=O)O)c1ccc(CO)o1 | -1.46 | -0.736 | -2.67 | -1.69 | -0.883 | -2.74 | 0.429 (inactive) | -0.323 | -0.857 | -1.03 (inactive)
10 | CN1C(=O)C2C=CC(C(O)c3ccccc3)N(NC(=O)OC(C)(C)C)C2C1=O (stereo not given) | -1.66 | 0.103 | -0.983 | -0.965 | -0.386 | -1.22 | -0.0572 (inactive) | -0.306 | 0.32 | -0.449 (inactive)
11 | C=CC[C@@]1(C(=O)NCc2ccccc2)N=C(c2ccc(OCCCO)cc2)O[C@@H]1c1ccccc1CN=[N+]=[N-] | -0.651 | 0.115 | -1.09 | -1.84 | -3 | -0.675 | -1.85 (inactive) | -0.979 | -0.975 | -1.23 (inactive)
12 | CCCCC(=O)N(Cc1ccccc1F)[C@@H]1CC(C(=O)NCCO)=C[C@H](Oc2c(I)cc(CO)cc2OC)[C@H]1O | -0.435 | 1.65 | -0.765 | 0.364 | -1.7 | 0.197 | -0.916 (inactive) | -0.325 | -0.0648 | -0.873 (inactive)
13 | COc1ccc(C(=O)Nc2cccc(CN3C(=O)[C@@]4(O[C@@H](CCn5cc([C@H](O)c6ccccc6)nn5)[C@H]([Si](C)(C)c5ccc(OC)cc5)[C@H]4C)c4ccccc43)c2)cc1 | -0.311 | 0.0953 | -3.44 | -2.63 | -3.6 | -2.16 | -0.694 (inactive) | -1.03 | -2.24 | -1.88 (inactive)
14 | Cc1cc(C)c(C(O)C2C=CC3C(=O)NC(=O)C3N2Nc2ccccn2)c(C)c1 (stereo not given) | -0.948 | -0.397 | 0.359 | 0.22 | 0.066 | -0.767 | -0.363 (inactive) | -0.188 | -0.0615 | -0.875 (inactive)
15 | O=C1C[C@@](C(=O)O)(c2ccc([N+](=O)[O-])cc2)[C@@H](c2ccc(CO)cc2I)N1C1CCCCC1 | 1.05 | 1.32 | 0.279 | -3.6 | -3.61 | 0.053 | -0.962 (inactive) | -0.826 | -1.86 | 0.597 (inactive)
16 | O=C(NCC(F)(F)F)[C@@H]1c2ccccc2C(=O)N(Cc2ccccc2)[C@H]1c1ccc(CO)cc1 | 1.73 | 0.402 | 1.34 | 0.356 | -0.407 | 2.14 | 1.2 (inactive) | 0.0511 | -0.657 | 0.176 (inactive)
17 | COCCOC(=O)N1C(=O)[C@@]2(c3cc(C#CC4=CCCCC4)ccc31)[C@H](C(=O)N1CCN(c3ncccn3)CC1)[C@H]1C(=O)O[C@H](c3ccccc3)[C@H](c3ccccc3)N1[C@@H]2c1ccc(OCCO)cc1 | -0.167 | 0.937 | -0.247 | -1.05 | -0.812 | -0.203 | 1.59 (inactive) | -0.606 | -0.822 | 0.532 (inactive)
18 | O=[N+]([O-])c1ccc(C[n+]2ccc(CCCO)cc2)o1 | -0.38 | 1.01 | -0.405 | -0.41 | -2.35 | -1.07 | -0.266 (inactive) | -0.614 | 0.5 | -0.77 (inactive)
19 | CCOC(=O)C1=C[C@@H](C(C)(C)C)N(S(=O)(=O)c2ccc(C)cc2)[C@H]1c1ccc(Cl)c(Cl)c1 | -0.292 | -0.257 | -1.36 | -0.266 | -0.986 | 4.44 | -1.66 (inactive) | -0.981 | -1.33 | -2.26 (inactive)
20 | COc1ccc([Si](C)(C)[C@H]2[C@H](CCO)O[C@@]3(C(=O)N(Cc4ccccc4)c4ccc(N5C(=O)COc6ccccc65)cc43)[C@@H]2C)cc1 | -0.831 | 0.281 | -3.01 | -3 | -3.25 | -0.111 | 1.46 (inactive) | -0.855 | -1.47 | -1.74 (inactive)
21 | COC(=O)c1c2oc(c1C(=O)OC)C(=O)N[C@H](Cc1ccccc1)Cn1nncc1C1(CCCCC1)NC(=O)N[C@H](CO)CC2 | 0.876 | 0.0786 | 0.8 | -1.1 | 0.358 | 3.8 | -0.413 (inactive) | -0.65 | -0.936 | 0.286 (inactive)
22 | Cc1ccc(S[C@]2(C(=O)NCC(F)(F)F)CC(=O)N(C3Cc4ccccc4C3)[C@@H]2c2ccc(CO)cc2I)cc1 | 0.833 | 0.236 | 0.506 | -2.1 | -3.02 | 0.194 | -0.131 (inactive) | 0.045 | -1.4 | 0.537 (inactive)
23 | O=C1O[C@@H](c2ccccc2)[C@@H](c2ccccc2)N2[C@@H](c3ccc(O)cc3)[C@]3(C(=O)Nc4ccc(C#CCCO)cc43)[C@@H](C(=O)N3CCCCCCC3)[C@H]12 | 0.498 | 0.93 | -0.284 | 0.59 | -1.24 | -1.06 | -0.585 (inactive) | -0.185 | 0.129 | 0.254 (inactive)
24 | CCOC(=O)C=Cc1cccc(OC)c1O | -0.364 | 0.532 | -0.834 | 0.408 | -1.61 | -0.94 | 0.151 (inactive) | -0.149 | -1.25 | -0.787 (inactive)
25 | COCCOC(=O)N1C(=O)[C@@]2(c3ccccc31)[C@H](c1ccc(O)cc1)N1[C@H](c3ccccc3)[C@H](c3ccccc3)OC(=O)[C@H]1[C@@H]2C(N)=O | 0.357 | 0.502 | 1.75 | 0.936 | 0.395 | -0.815 | 0.76 (inactive) | 0.296 | -0.971 | -0.83 (inactive)
26 | COC(=O)[C@@]1(Cc2ccc(OC)cc2)[C@H]2c3cc(C(=O)N(C)C)n(Cc4ccc(OC)c(OC)c4)c3C[C@H]2CN1C(=O)c1ccccc1 | -1.72 | -0.204 | -1.18 | -1.32 | -2.07 | 0.297 | -1.29 (inactive) | -0.605 | -1.11 | -1.35 (inactive)
27 | COCCOC(=O)N1C(=O)[C@@]2(c3cc(C#CCCO)ccc31)[C@H](c1ccc(O)cc1)N1[C@H](c3ccccc3)[C@H](c3ccccc3)OC(=O)[C@H]1[C@@H]2C(=O)N1CCCCCCC1 | -0.0601 | 0.943 | 1.18 | 0.632 | -1.22 | -0.701 | -0.838 (inactive) | 0.242 | 0.271 | -0.44 (inactive)
28 | CN(C)CCCCCCNC(=O)[C@@H]1C[C@@H]2C(=O)N[C@@H](Cc3ccccc3)C(=O)N2[C@@H]1c1cccc(OCCO)c1 | -0.778 | 0.559 | -0.857 | 0.802 | -0.555 | -1.02 | -0.822 (inactive) | 0.0287 | 0.316 | -0.115 (inactive)
